Common to all, as to assay: NCI-60 one-dose screen, 48 h (100 = growth as untreated, 0 = no growth, -100 = all killed)
Common to all, as to conditions: 10 µM

Assay [1] deals with HCT-15 colon.
For assay [2], the system named is HT29 colon.
Assay [3] concerns SNB-75 CNS.
Assay [4] concerns SNB-19 CNS.
Assay [5] has as its system U251 CNS.
The test system of assay [6] is PC-3 prostate.
Assay [7] relates to SK-MEL-5 melanoma.
Assay [8] deals with UACC-62 melanoma.
Assay [9] has as its system LOX IMVI melanoma.
Assay [10] deals with SK-MEL-28 melanoma.
Assay [11] has as its system SK-MEL-2 melanoma.
Assay [12] deals with EKVX NSCLC.
Assay [13] has as its system SN12C renal.
The test system of assay [14] is UO-31 renal.
Assay [15] relates to TK-10 renal.
The subject of assay [16] is ACHN renal.
Assay [17] has as its system CAKI-1 renal.
The subject of assay [18] is A498 renal.
Assay [19] deals with CCRF-CEM leukemia.
The subject of assay [20] is MOLT-4 leukemia.

Consider 8 molecules from PubChem BioAssay (NCI).

Compounds without any hit were thinned out: in the full panel of roughly 83,000, 20% have a hit.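 Percent growth is the endpoint: 0 to 100 indicates growth inhibition (40 means 60% inhibition), 0 means no net growth, and negative values indicate cell death.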 Values without a mark were called inactive. Calls of active or inactive are those of the source. Rule for the calls: active = growth percent below 10; inactive = the rest.

Turning to `COc1cc(/C=C/C(=O)c2ccc(F)cc2)ccc1Oc1nc(Nc2ccc(F)cc2)nc(N(C)C)n1`, the growth in assay [1] is 37.2%; in assay [2] it was 60.4%; in [3], 72.5%; in assay [4] it was 68.6%; in assay [5], 9.68% (active); in [6], 63.9%. The growth in [7] was 40%; in [8], 51%; in assay [9], -56.3% (active); in [10] it was 62%; in assay [11], 61%; in assay [12], 50.1%. Besides, the growth in assay [13] was 60.1%; in assay [14], 47.1%; in assay [15] it was 99.4%; in assay [16], 50.9%; in assay [17], 58%; in [18], 86.5%. In addition, the growth in assay [19] is 15.2%; in assay [20], 1.46% (active).
Consider `COc1ccc2[nH]cc(/C=N/Nc3cccc(Cl)n3)c2c1`, for which the growth was 29.6% in assay [1]; 60.6% in [2]; 61.8% in [3]; 61% in assay [4]; 57.5% in assay [5]; 35% in [6]. Also, the growth in [7] is 64%; in [8], 61.8%; in [9], 28.8%; in [10] it was 96.4%; in [11] it was 92%; in assay [12], 44.2%. The growth in [13] was 38.7%; in assay [14] it was 33.5%; in assay [15], 91.1%; in assay [16], 47.8%; in assay [17], 46.7%; in [18], 120%. In addition, the growth in assay [19] was 9.72% (active); in assay [20], 14.8%.
Regarding `Oc1ccc(/C=C2\CCCc3cc4ccc(O)cc4[o+]c32)c(O)c1`, the growth was 10.1% in [1]; 88.5% in assay [2]; 91.9% in assay [3]; 58% in [4]; 8.94% (active) in assay [5]; 28.8% in assay [6]. In addition, the growth in [7] is 69.6%; in assay [8] it was 25%; in assay [9] it was -31.1% (active); in [10] it was 33.9%; in assay [11], 37.2%; in assay [12], 65.9%. Also, the growth in [13] was 26.5%; in assay [14], 51.9%; in [15], 92.3%; in assay [16], 29.3%; in assay [17], 40.2%; in assay [18] it was 130%. In addition, the results for the growth in assay [19] and in assay [20] were 39% and 28.5%, respectively.
As for `COc1cccc2nc(Nc3cccc(NC(=O)c4ccc(CN5CCCN(C)CC5)c(C(F)(F)F)c4)c3)ccc12`, the growth in [1] is -100% (active); in [2] it was -72% (active); in assay [3], -84.5% (active); in assay [4], -99.3% (active); in assay [5] it was -55.6% (active); in assay [6], -69.8% (active). The growth in assay [7] was -96.9% (active); in [8], -74.1% (active); in [9], -98.8% (active); in assay [10], -100% (active); in assay [11], -87.4% (active); in assay [12], -98.9% (active). For the same molecule, the growth in assay [13] is -79.9% (active); in [14] it was -97.2% (active); in [15], -89.4% (active); in assay [16] it was -100% (active); in assay [17], -100% (active); in assay [18], -91% (active). Moreover, the growth in [19] was -54.3% (active); in [20], -42.8% (active).
For the molecule `COc1ccc(CN2[C@@H](C(=O)NCc3ccc(C(=O)NO)cc3)Cc3c([nH]c4ccccc34)[C@@H]2C)cc1`, the growth is 19.1% in assay [1]; 17.6% in assay [2]; 15.8% in assay [3]; 40.3% in [4]; 33% in assay [5]; 29% in assay [6]. Moreover, the growth in assay [7] is -21.1% (active); in assay [8] it was -20.9% (active); in assay [9], 1.67% (active); in [10] it was 17.6%; in assay [11], 2.82% (active); in assay [12], 11.9%. Moreover, the growth was 29.8% in assay [13]; 36% in [14]; 16.5% in [15]; 36% in assay [16]; 39.5% in assay [17]; -5.13% (active) in assay [18]. For the same molecule, the growth was 15.8% in [19] and 11.3% in assay [20].
Consider `CN(C)c1ccc(/C=C/c2nc3ccccc3c(=O)n2CC(=O)Nc2ccc(Cl)cc2)cc1`, for which the growth in [1] was 42.2%; in assay [2], 31.9%; in assay [3], 64%; in [4] it was 34.8%; in [5], 39.7%; in assay [6], 30.2%. In addition, the growth was 55.7% in [7]; 70.6% in assay [8]; 9.3% (active) in assay [9]; 66% in assay [10]; 94.9% in [11]; 80% in assay [12]. The growth is 76.4% in assay [13]; 87.4% in assay [14]; 83.1% in assay [15]; 43.3% in [16]; 53.1% in assay [17]; 76.1% in assay [18]. Besides, the results for the growth in assay [19] and in assay [20] were 88.6% and 74.7%, respectively.
Turning to `Brc1ccc(/C=C/c2n(Cc3ccc4ccccc4c3)c3ccccc3[n+]2Cc2ccc3ccccc3c2)cc1`, the growth was 7.22% (active) in assay [1]; -87% (active) in [2]; -84.3% (active) in [3]; -45.9% (active) in assay [4]; -88.9% (active) in [5]; -79.1% (active) in assay [6]. Besides, the growth in assay [7] is -99.2% (active); in [8] it was -81.9% (active); in assay [9], -100% (active); in assay [10], -93.1% (active); in [11], -88.9% (active); in assay [12], -81.6% (active). In addition, the growth is -58.9% (active) in assay [13]; 44.6% in [14]; -63.2% (active) in assay [15]; -31.6% (active) in [16]; -29.9% (active) in assay [17]; 54.9% in assay [18]. The growth in [19] was -14.2% (active); in assay [20], -7.46% (active).
In the case of `CC(=O)Nc1ccc(-n2cnc3cc(-c4ccc(O)cc4)ccc32)cc1C`, the growth was 49.2% in [1]; 61.6% in assay [2]; 58.4% in assay [3]; 58.4% in [4]; 47.7% in assay [5]; 58.5% in [6]. Further, the growth in [7] was 46.4%; in [8] it was 42.9%; in assay [9], 53.3%; in assay [10], 51.8%; in [11], 19.9%; in [12], 61.6%. For the same molecule, the growth in [13] was 40.4%; in assay [14] it was 35.5%; in [15] it was 73.9%; in [16] it was 43.1%; in assay [17], 44.2%; in assay [18], 92.1%. For the same molecule, the growth in [19] is 65.1%; in assay [20], 64.7%.
